# Calls of active or inactive are those of the source. Entries that show only a call come without a potency. The call rests on the fitted dose curve; in most records, active means well fitted curve in the direction sought with a large enough effect in the repeat runs; inconclusive means weak or mixed curves; inactive means flat fitted curve, though single readings scatter.
# Experiment: qHTS assay to test for compound auto fluorescence at 590 nm (red) in HepG2 cell free culture (AID 720684)
# Details: cell-free medium autofluorescence, red 540/590 nm; series mostly up to 91.3 µM
# From the text: U.S. Tox21 Program National Center for Advancing Translational Sciences [NCATS] NIH Chemical Genomics Center [NCGC] U.S. Environmental Protection Agency [EPA] National Institutes of Environmental Health Sciences [NIEHS] National Toxicology Program [NTP] U.S. Food and Drug Administration [FDA] Tox21 Assay Overview: Compound auto fluorescence often interferes with screening of the compound library against various biological targets and signaling pathways. Some of these compounds may have fluorophoric properties. Such properties may interfere with the assay outputs resulting in false positives and/or negatives. To decrease such complications and ensure the compound activities are relevant in terms of biological response, the Tox21 10K compound library was screened for auto fluorescence. From the fluorophores used as reporter signals in our screening assays, the auto fluorescence equivalencies of compounds against three fluorophores have been evaluated: Triamterene, Fluorescein and Rose Bengal sodium for blue, green and red fluorescence, respectively. The fluorescence intensities were measured using Excitation/Emission wavelengths at 405/460nm, 485/535nm and 540/590nm for blue, green and red labels, respectively. This assay includes the red fluorescence data.
# Tox21 Assay Protocol Summary: 5 uL of culture medium (MEM containing 10% FBS) per well was dispensed into black wall/clear bottom 1536-well plates using a Multidrop Combi Dispenser (ThermoFisher Scientific, Waltham, MA). After 23 nL compound or DMSO vehicle was transferred into assay plate by a pintool work station (Kalypsys, San Diego, CA), fluorescence intensities in the assay plates were measured by an Envision (PerkinElmer, Shelton, CT) plate reader using three labels for measuring blue, green and red fluorescence at […] 460, 535 and 590nm respectively.
row,Structure (SMILES),Potency
1,CC(=O)Oc1c(C)c(C)c2c(c1C)CC[C@@](C)(CCC[C@H](C)CCC[C@H](C)CCCC(C)C)O2,inactive
2,C[C@]12CC[C@@H]3c4ccc(O)cc4CC[C@H]3[C@@H]1CC[C@@H]2O,inactive
3,CCCCCC1C(=O)CCC1CC(=O)OC (stereo not given),inactive
4,CCCCCCC(C)O (stereo not given),inactive
5,Cc1ccc(C(C)(C)C)c(O)c1,inactive
6,CNC[C@H](O)c1ccc(O)c(O)c1,inactive
7,C=CCCCCCCCCCC,inactive
8,c1ccc2c(c1)[nH]c1ccccc12,inactive
9,c1ccc2cc3ccccc3cc2c1,inactive
10,CCCCCC=O,inactive
11,CCOC(=O)C(C)Oc1ccc(Oc2cnc3cc(Cl)ccc3n2)cc1 (stereo not given),inactive
12,Cc1ccc(C)c(O)c1,inactive
13,CC(=O)Nc1ccc2c(c1)Cc1cc(NC(C)=O)ccc1-2,inactive
14,CC1(C)O[C@@H]2C[C@H]3[C@@H]4C[C@H](F)C5=CC(=O)C=C[C@]5(C)[C@@]4(F)[C@@H](O)C[C@]3(C)[C@]2(C(=O)CO)O1,inactive
15,CCc1cccc2c3c([nH]c12)C(CC)(CC(=O)O)OCC3 (stereo not given),inactive
16,NCCS(=O)(=O)O,inactive
17,CC/C=C\C/C=C\C/C=C\CCCCCCCC(=O)O,inactive
18,ClC/C=C/CCl,inactive
19,CC(=O)[C@@]1(O)CC[C@H]2[C@@H]3C[C@H](C)C4=CC(=O)C=C[C@]4(C)[C@@]3(F)[C@@H](O)C[C@@]21C,inactive
20,CCCCCCCC/C=C\CCCCCCCC(=O)O,inactive

row,Structure (SMILES),Potency
1,CCCCCCCCCCCCO,inactive
2,OCCNCCO,inactive
3,COc1ccc2nc(N)sc2c1,inactive
4,CC(=O)O[C@]1(C(C)=O)CC[C@H]2[C@@H]3C=C(C)C4=CC(=O)CC[C@]4(C)[C@H]3CC[C@@]21C,inactive
5,CCC(Cc1c(I)cc(I)c(N)c1I)C(=O)O (stereo not given),inactive
6,O=C1CCc2ccccc2O1,inactive
7,C=CC(C)(O)CCC=C(C)C (stereo not given),inactive
8,CC(C)(Oc1ccc(Cl)cc1)C(=O)O,inactive
9,C=C[C@H]1CN2CC[C@H]1C[C@H]2[C@H](O)c1ccnc2ccc(OC)cc12,inactive
10,CC(C)(C)c1cccc(C(C)(C)C)c1O,inactive
11,C=C[Si](OCCOC)(OCCOC)OCCOC,inactive
12,Clc1ccc(Sc2cc(Cl)c(Cl)cc2Cl)cc1,inactive
13,COC(=O)c1ccc(C)cc1,inactive
14,CC1(C)OC(=O)NC1=O,inactive
15,C/C=C/C(=O)N(CC)c1ccccc1C,inactive
16,CC1=CC(C)(C)Nc2ccccc21,inactive
17,[O-]/[N+](=N\O)c1ccccc1,inactive
18,OC[C@H]1O[C@@H]2O[C@H]3[C@H](O)[C@@H](O)[C@@H](O[C@H]4[C@H](O)[C@@H](O)[C@@H](O[C@H]5[C@H](O)[C@@H](O)[C@@H](O[C@H]6[C@H](O)[C@@H](O)[C@@H](O[C@H]7[C@H](O)[C@@H](O)[C@@H](O[C@H]1[C@H](O)[C@H]2O)O[C@@H]7CO)O[C@@H]6CO)O[C@@H]5CO)O[C@@H]4CO)O[C@@H]3CO,inactive
19,O=C(CCCN1CCC(O)(c2ccc(Cl)cc2)CC1)c1ccc(F)cc1,inactive
20,COc1ccc(C(=O)c2ccccc2O)c(O)c1,inactive

# — PubChem BioAssay (Tox21)
